# Experimental data reported in PMC7862700, “An all-to-all approach to the identification of sequence-specific readers for epigenetic DNA modifications on cytosine”.
# What was measured:
# Assay in all cases: DAPPL (digital affinity profiling via proximity ligation, sequencing); 10 mM Tris-HCl pH 7.5, 50 mM NaCl, 1 mM DTT, 4% glycerol, room temperature, 30 min; GST-TFs on glutathione beads, 16-mer random dsDNA library, 0.1% formaldehyde crosslink after washing; high values mean tight binding
# Details in all cases: protein: recombinant; tags: N-terminal GST; dsDNA, one strand shown
# FLI1 = biological target: T1, FLI1 (Homo sapiens, UniProt Q01543 1-452)
# T1 sequence: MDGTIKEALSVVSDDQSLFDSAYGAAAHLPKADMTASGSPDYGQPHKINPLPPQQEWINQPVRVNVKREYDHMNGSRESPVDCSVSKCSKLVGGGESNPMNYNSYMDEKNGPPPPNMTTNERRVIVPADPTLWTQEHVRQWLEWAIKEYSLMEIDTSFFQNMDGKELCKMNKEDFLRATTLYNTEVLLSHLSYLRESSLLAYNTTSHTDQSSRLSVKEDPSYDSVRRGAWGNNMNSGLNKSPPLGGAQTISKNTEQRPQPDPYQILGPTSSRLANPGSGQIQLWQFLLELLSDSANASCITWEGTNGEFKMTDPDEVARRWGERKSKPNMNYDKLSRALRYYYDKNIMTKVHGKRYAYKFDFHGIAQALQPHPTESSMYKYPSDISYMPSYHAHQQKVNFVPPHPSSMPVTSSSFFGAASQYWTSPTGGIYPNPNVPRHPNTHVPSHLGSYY
# How it was run: (§1)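 Human transcription factors carrying a GST fusion were produced in yeast, bound to glutathione beads, tagged with DNA barcodes and pooled together with a tag-only sample. Each pool was held with 200 nmole of a random double-stranded 16-mer DNA library in Tris/NaCl/DTT/glycerol buffer for 30 min at room temperature, then washed, crosslinked in 0.1% formaldehyde, proximity-ligated with BsaI/T4 ligase (1 h, 37 °C), PCR-amplified and sequenced on an Illumina NextSeq500. Binding signal is the read frequency of each hexamer for a given factor divided by its frequency in the tag-only sample.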
# ELK1 = biological target: T2, ELK1 (Homo sapiens, UniProt P19419 1-428)
# T2 sequence: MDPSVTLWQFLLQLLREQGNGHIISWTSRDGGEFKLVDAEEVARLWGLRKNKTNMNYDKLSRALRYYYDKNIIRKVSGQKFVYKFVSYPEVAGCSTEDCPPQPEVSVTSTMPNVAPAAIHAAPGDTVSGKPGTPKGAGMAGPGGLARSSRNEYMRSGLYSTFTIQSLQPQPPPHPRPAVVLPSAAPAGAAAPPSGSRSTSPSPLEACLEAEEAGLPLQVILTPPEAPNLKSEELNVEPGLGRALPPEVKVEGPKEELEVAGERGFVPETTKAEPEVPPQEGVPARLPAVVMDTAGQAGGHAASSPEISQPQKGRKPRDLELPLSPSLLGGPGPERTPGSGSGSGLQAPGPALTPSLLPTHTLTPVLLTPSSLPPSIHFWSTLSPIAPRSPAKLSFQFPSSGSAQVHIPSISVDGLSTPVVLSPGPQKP
# How it was run: as §1
# GABPA = biological target: T3, GABPA (Homo sapiens, UniProt Q06546 1-454)
# T3 sequence: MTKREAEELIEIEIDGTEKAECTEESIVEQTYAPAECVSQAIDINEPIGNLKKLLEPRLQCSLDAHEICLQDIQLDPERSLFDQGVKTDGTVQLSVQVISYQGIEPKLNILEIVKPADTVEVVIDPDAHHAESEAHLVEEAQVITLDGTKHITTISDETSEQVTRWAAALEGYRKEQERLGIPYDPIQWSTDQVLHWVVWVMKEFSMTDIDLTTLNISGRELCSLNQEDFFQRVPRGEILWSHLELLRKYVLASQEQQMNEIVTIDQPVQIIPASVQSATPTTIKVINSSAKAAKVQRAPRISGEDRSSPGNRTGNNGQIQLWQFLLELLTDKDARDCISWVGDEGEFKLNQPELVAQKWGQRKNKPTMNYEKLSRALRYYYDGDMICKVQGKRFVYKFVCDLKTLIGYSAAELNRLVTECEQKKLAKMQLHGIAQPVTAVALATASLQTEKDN
# How it was run: as §1
# ERG = biological target: T4, ERG (Homo sapiens, UniProt P11308 1-479)
# T4 sequence: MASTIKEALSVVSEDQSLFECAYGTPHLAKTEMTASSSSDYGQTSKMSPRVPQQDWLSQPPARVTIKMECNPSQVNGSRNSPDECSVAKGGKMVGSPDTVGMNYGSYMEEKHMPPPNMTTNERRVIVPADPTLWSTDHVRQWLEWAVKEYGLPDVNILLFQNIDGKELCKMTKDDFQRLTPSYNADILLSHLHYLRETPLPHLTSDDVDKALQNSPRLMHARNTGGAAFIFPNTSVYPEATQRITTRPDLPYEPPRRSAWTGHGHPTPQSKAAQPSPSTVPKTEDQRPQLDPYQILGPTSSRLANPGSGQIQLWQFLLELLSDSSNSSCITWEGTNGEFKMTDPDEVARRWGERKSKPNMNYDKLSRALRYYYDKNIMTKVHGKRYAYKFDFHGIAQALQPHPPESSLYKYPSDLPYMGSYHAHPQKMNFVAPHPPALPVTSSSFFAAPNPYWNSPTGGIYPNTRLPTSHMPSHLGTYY
# How it was run: as §1
# ELF1 = ELF1 (Homo sapiens, UniProt P32519 1-619)
# How it was run: as §1
# EHF = biological target: T5, EHF (Homo sapiens, UniProt Q9NZC4 1-300)
# T5 sequence: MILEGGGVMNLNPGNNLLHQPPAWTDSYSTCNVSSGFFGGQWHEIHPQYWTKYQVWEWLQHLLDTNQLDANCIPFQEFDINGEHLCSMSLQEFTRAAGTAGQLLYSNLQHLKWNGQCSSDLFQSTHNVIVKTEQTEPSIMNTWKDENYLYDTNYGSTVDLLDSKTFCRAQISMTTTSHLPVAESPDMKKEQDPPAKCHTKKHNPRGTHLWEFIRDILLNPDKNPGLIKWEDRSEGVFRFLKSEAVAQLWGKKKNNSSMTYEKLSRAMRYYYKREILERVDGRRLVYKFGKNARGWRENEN
# How it was run: as §1
# SPI1 = SPI1 (Homo sapiens, UniProt P17947 1-270)
# How it was run: as §1
# SPIB = SPIB (Homo sapiens, UniProt Q01892 1-262)
# How it was run: as §1
# ELK3 = biological target: T6, ELK3 (Homo sapiens, UniProt P41970 1-407)
# T6 sequence: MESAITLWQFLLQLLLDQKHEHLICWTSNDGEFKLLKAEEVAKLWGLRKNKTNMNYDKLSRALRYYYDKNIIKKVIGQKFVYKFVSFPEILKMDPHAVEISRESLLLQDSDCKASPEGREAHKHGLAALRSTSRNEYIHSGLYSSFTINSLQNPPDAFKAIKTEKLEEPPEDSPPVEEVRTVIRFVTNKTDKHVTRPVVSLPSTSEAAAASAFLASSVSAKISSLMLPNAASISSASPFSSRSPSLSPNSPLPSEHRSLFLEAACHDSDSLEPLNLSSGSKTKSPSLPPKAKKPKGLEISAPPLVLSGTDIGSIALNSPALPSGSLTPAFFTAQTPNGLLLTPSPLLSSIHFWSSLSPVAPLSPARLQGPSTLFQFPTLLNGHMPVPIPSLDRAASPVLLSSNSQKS
# How it was run: as §1
# SPIB, sequence (Q01892 whole entry): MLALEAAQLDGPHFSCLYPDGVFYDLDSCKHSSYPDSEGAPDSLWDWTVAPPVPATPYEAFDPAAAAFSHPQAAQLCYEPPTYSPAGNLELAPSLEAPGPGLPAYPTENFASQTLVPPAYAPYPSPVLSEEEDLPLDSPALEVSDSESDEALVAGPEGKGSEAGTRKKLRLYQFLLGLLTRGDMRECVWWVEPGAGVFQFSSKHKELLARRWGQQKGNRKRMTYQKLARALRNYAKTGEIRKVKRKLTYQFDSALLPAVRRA
# ELF1, sequence (P32519 whole entry): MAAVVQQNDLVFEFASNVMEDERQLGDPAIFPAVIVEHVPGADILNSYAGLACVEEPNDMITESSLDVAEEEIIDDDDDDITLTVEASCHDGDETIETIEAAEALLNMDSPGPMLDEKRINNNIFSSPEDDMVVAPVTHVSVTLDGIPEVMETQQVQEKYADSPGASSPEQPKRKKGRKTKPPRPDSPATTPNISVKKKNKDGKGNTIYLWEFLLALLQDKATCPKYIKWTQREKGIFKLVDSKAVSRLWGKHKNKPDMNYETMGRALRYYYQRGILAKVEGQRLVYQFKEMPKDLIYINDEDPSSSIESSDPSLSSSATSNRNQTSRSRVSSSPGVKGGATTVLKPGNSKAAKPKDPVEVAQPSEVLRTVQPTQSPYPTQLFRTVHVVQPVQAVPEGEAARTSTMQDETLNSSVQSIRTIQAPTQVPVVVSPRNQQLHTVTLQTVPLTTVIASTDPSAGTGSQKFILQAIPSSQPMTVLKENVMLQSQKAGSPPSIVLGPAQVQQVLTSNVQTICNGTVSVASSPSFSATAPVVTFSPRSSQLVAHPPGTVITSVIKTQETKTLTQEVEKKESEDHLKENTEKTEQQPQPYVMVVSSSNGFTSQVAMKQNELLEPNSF
sequence,measurement,setting,value
CTTGCA,binding signal,FLI1,"1.33 fold enrichment (6-mer frequency, TF over GST control)"
same,binding signal,ELK1,"1.44 fold enrichment (6-mer frequency, TF over GST control)"
same,binding signal,GABPA,"1.31 fold enrichment (6-mer frequency, TF over GST control)"
same,binding signal,ERG,"1.27 fold enrichment (6-mer frequency, TF over GST control)"
same,binding signal,ELF1,"1.4 fold enrichment (6-mer frequency, TF over GST control)"
same,binding signal,EHF,"1.33 fold enrichment (6-mer frequency, TF over GST control)"
same,binding signal,SPI1,"1.25 fold enrichment (6-mer frequency, TF over GST control)"
same,binding signal,SPIB,"1.26 fold enrichment (6-mer frequency, TF over GST control)"
same,binding signal,ELK3,"1.34 fold enrichment (6-mer frequency, TF over GST control)"
